Assay [1] can be described thus: Nuclear factor erythroid 2-related factor 2/antioxidant responsive element (Nrf2/ARE) small molecule agonists: qHTS cell viability counter screen in human keratinocytes (AID 1919968; active = well fitted curve in the direction sought with a large enough effect in the repeat runs; an effect the other way counts as inactive or inconclusive; also: nearly all actives have a fitted effect of over 55% in size; also: potency is read from the fitted curve at half-maximal effect). An outline of the steps: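 In human HaCaT keratinocytes stably expressing an ARE-driven luciferase, compound exposure lasted 23 h at 37 C under 5% CO2. Viable cells are quantified with a protease-based fluorogenic reagent (CellTiter-Fluor) read 1 h after addition.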
Background: Quantitative high-throughput screening tests each substance at several concentrations.

Assay [2] is described as follows: Nuclear factor erythroid 2-related factor 2/antioxidant responsive element (Nrf2/ARE) small molecule agonists: luciferase reporter gene qHTS assay in human keratinocytes (AID 1919969). Also: nearly all actives have a fitted effect of over 35% in size. Also: potency is read from the fitted curve at half-maximal effect.
Assay [3] addresses KiSS-1 receptor (Homo sapiens) (UniProt Q969F8). The assay is described as follows: Human kisspeptin (KISS1R) small molecule agonists, calcium flux assay in KISS1R-HEK293 cells (AID 1920064; active = well fitted curve in the direction sought with a large enough effect in the repeat runs; an effect the other way counts as inactive or inconclusive). Summed up: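 Concentration-response testing used 15 concentrations in triplicate on human KISS1R-expressing HEK293 cells. Calcium-dependent fluorescence (Ex/Em 480/540) was followed kinetically for 3 min after compound transfer.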
Background: Calcium assays in cells follow changes in intracellular calcium, usually with a dye or a luminescent sensor.

A short description of assay [4]: G protein-coupled receptor (GPCR) small molecule agonists, calcium flux assay: HEK293 wild type cell line counter screen (AID 1920065). An outline of the steps: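 Fluorescence intensity signals activation. After overnight (18 h) culture and a 1 h calcium dye load at 37 C, compounds are added by pin tool and the plate read at 480/540 nm for 3 min in 1 s steps.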
A short description of assay [5]: p53 small molecule agonists, cell-based qHTS assay with human liver microsomes (AID 1963577).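 Also: p53 response element beta-lactamase reporter cells with liver microsomes plus NADPH.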 An outline of the steps: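 HLM-supplemented p53RE-bla reporter assay: 16 h compound exposure at 37 C, microsomes and NADPH each 0.5 mg/mL final, read by fluorescence intensity.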
Assay [6] can be described thus: p53 small molecule agonists, cell-based qHTS assay with human liver microsomes: qHTS cell viability counter screen (AID 1963579). Also: nearly all actives have a fitted effect of over 45% in size. An outline of the steps: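 Viability of p53RE-bla cells is measured as CellTiter-Glo luminescence following a 16 h, 37 C incubation with compound, liver microsomes from human donors and NADPH.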
The nature of assay [7]: p53 small molecule agonists, cell-based qHTS assay with rat liver microsomes: qHTS cell viability counter screen (AID 1963580). Also: nearly all actives have a fitted effect of over 45% in size. Summed up: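 Luminescent ATP readout (CellTiter-Glo, 30 min at room temperature) reports viability of p53RE-bla HCT-116 cells after 16 h at 37 C with test compounds under metabolic activation by rat liver microsomes and NADPH at 0.5 mg/mL final each.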

Assay [8] is described as follows: p53 small molecule agonists, cell-based qHTS assay: qHTS cell viability counter screen (AID 1963581). Also: nearly all actives have a fitted effect of over 45% in size. An outline of the steps:
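Luminescence from CellTiter-Glo, reflecting ATP content, serves as the cytotoxicity measure; it is taken after the 2 h reporter substrate step in HCT-116 p53RE-bla cells dosed for 16 h at 37 C.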

Assay [9] can be described thus: p53 small molecule agonists, cell-based qHTS assay (AID 1963582; active = well fitted activation curve with a large enough effect in the signal ratio in the repeat runs, not every such curve was filed as active; the % refers to the signal ratio). Summed up: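 After plating, p53RE-bla cells sat 5 h in the incubator; compounds or DMSO vehicle were pinned in; a 16 h incubation at 37 C followed; FRET substrate was added and, 2 h later at RT, fluorescence was measured.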
Assay [10] addresses 5-hydroxytryptamine receptor 2A (Homo sapiens) (UniProt P28223). The assay can be described thus: 5-hydroxytryptamine receptor 2A (HTR2A) small molecule antagonists, cell-based qHTS assay (AID 1963586). Also: nearly all actives have a fitted effect of over 45% in size. Also: potency is read from the fitted curve at half-maximal effect. Summed up:
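CHO cells stably expressing human HTR2A were plated for 18 h at 37 C, then loaded with calcium dye for 1 h. Compounds were preincubated 5 min at room temperature before DOI (4 nM solution) was added. Kinetic fluorescence was read for 3 min.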

Assay [11] shares this target. The assay is described as follows: 5-hydroxytryptamine receptor 2A (HTR2A) small molecule agonists, cell-based qHTS assay (AID 1963587). Also: nearly all actives have a fitted effect of over 30% in size. Also: potency is read from the fitted curve at half-maximal effect. Summed up:
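HTR2A-CHO cells, plated 18 h at 37 C/5% CO2, dye-loaded 1 h at 37 C; compounds in DMSO added by pin tool (agonist mode). Intracellular calcium flux read as kinetic fluorescence on FDSS over 2 min at 1 s intervals.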

The target of assay [12] is Muscarinic acetylcholine receptor M1 (Homo sapiens) (UniProt P11229). The assay can be described thus: Cholinergic receptor muscarinic 1 (CHRM1) small molecule antagonists, cell-based qHTS assay (AID 1963588). Also: nearly all actives have a fitted effect of over 40% in size. Also: potency is read from the fitted curve at half-maximal effect. Summed up: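 Compounds were tested at 15 concentrations in three independent runs. Dye-loaded CHRM1-CHO cells were exposed 5 min at room temperature before stimulation by acetylcholine added at 50nM. Intracellular calcium was read kinetically on FDSS for 3 min.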
Sequence of Muscarinic acetylcholine receptor M1 (Homo sapiens) (P11229 whole entry, looked up): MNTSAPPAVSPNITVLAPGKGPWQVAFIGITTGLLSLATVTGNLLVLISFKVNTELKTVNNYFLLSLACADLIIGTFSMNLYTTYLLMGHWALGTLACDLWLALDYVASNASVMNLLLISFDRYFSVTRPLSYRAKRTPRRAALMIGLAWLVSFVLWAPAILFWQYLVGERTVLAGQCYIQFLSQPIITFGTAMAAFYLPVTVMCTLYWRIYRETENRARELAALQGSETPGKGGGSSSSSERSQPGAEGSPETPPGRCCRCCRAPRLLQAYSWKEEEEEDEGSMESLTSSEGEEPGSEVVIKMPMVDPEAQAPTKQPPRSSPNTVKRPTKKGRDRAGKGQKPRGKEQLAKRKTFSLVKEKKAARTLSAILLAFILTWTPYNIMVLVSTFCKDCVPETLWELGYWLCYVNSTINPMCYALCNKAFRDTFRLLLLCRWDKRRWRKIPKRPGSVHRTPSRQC

Assay [13] shares this target. The assay can be described thus: Cholinergic receptor muscarinic 1 (CHRM1) small molecule agonists, cell-based qHTS assay (AID 1963589). Also: nearly all actives have a fitted effect of over 35% in size. Also: potency is read from the fitted curve at half-maximal effect. Summed up: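 Fluorescent calcium dye reports M1 activation in stably transfected CHO cells. Compounds, 15 concentrations, added after 1 h dye loading at 37 C; kinetic reading at 1 sec intervals.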
For assay [14], the target named is Beta-2 adrenergic receptor (Homo sapiens) (UniProt P07550). The assay is described as follows: Adrenergic beta2 receptor (ADRB2) small molecule antagonists, cell-based qHTS assay (AID 1963592). Also: series mostly up to about 92 µM; nearly all actives have a fitted effect of over 50% in size. Summed up:
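Assay format: CHO-ADRB2 cells, 18-20hr seeding at 37C/5% CO2, then compound plus 1nM isoproterenol agonist mix for 0.5hr RT. Homogeneous time-resolved fluorescence cAMP detection after 1hr, expressed as 665/615 nm ratio.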

Assay [15] deals with D(2) dopamine receptor (Homo sapiens) (UniProt P14416). The assay is described as follows: Dopamine D2 receptor (DRD2) small molecule agonists, cell-based qHTS assay (AID 1963594). Also: nearly all actives have a fitted effect of over 35% in size. Summed up:
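HEK293 cells stably expressing DRD2 were cultured 24 h at 37 C, then given Ro20-1724 (0.1 mM final) and compounds for 10 min at room temperature. NKH477 (200nM) was then added for 30 min. cAMP was read by HTRF.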

The target is the same in assay [16]. The assay can be described thus: Dopamine D2 receptor (DRD2) small molecule antagonists, cell-based qHTS assay (AID 1963595; active = well fitted inhibition curve with a large enough effect in the signal ratio in the repeat runs, with a control signal flat; the % refers to the signal ratio). An outline of the steps:
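DRD2-HEK293; 0.1 mM Ro20-1724; cpd 10 min RT; NKH477 200 nM + quinpirole 12 nM, 30 min RT; HTRF cAMP (cAMP-d2/anti-cAMP cryptate), 665/620 nm ratio after 1 h.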

Assay [17] in a line: p53 small molecule agonists, cell-based qHTS assay with rat liver microsomes (AID 1963578). An outline of the steps:
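Quantitative HTS of the Tox21 10K library: p53RE-bla cells, rat liver microsomes plus NADPH at 0.5 mg/mL final each, 16 h at 37 C, beta-lactamase fluorescence detection.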

Assay [18] is described as follows: cAMP Responsive Elements (CRE) small molecule antagonists, cell-based qHTS assay (AID 1963591; active = well fitted inhibition curve with a large enough effect in the signal ratio in the repeat runs, not every such curve was filed as active; the % refers to the signal ratio). An outline of the steps: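 Stimulation used NKH477 at a final 0.25 uM for 3 h in compound-treated CRE-bla HEK293T cells, seeded 18 h beforehand. Reporter activity was measured with LiveBLAzer B/G FRET substrate after 2 h at room temperature.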
Assay [19] concerns the target Beta-2 adrenergic receptor (Homo sapiens) (UniProt P07550). The assay is described as follows: Adrenergic beta2 receptor (ADRB2) small molecule agonists, cell-based qHTS assay (AID 1963593).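 Also: CHO cells stably overexpressing human ADRB2.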 Summed up: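 CHO cells stably over-expressing ADRB2 were plated overnight at 37C, then dosed with compounds plus a stimulation mix containing 100uM IBMX and 25uM Ro-20-1724 for 0.5hr at room temperature. cAMP was measured by HTRF competition, 1hr.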

The nature of assay [20]: cAMP Responsive Elements (CRE) small molecule agonists, cell-based qHTS assay (AID 1963590). An outline of the steps: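 Compound exposure lasted 3 h at 37 C/5% CO2 in CRE-bla HEK 293T cells grown in assay medium with 10% dialyzed FBS and 25 mM HEPES. Reporter signal came from LiveBLAzer B/G FRET substrate, 2 h, room temperature.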

Each structure is given as a SMILES string. “And” between values parts separate entries of the source, which are not always exact repeats. Equal entries are not always repeated. Records with an inconclusive call do not appear. Some structures have more than one record in an assay (separate samples or runs), and their calls can disagree. The source made the active and inactive calls. Unless noted, calls follow the shape of the full dose curve.

Sequence of Beta-2 adrenergic receptor (Homo sapiens) (P07550 whole entry, looked up): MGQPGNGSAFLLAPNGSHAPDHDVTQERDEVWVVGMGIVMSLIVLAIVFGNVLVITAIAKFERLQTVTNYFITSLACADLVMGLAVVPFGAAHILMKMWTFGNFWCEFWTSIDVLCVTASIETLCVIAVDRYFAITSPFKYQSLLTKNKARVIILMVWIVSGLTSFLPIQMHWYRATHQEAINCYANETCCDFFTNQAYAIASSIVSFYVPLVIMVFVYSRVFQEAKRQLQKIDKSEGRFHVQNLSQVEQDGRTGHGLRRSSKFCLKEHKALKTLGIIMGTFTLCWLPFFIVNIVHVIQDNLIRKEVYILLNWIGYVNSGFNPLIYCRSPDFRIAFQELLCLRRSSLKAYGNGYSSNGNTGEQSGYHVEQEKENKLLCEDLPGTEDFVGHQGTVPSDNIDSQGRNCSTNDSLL
Sequence of KiSS-1 receptor (Homo sapiens) (Q969F8 whole entry, looked up): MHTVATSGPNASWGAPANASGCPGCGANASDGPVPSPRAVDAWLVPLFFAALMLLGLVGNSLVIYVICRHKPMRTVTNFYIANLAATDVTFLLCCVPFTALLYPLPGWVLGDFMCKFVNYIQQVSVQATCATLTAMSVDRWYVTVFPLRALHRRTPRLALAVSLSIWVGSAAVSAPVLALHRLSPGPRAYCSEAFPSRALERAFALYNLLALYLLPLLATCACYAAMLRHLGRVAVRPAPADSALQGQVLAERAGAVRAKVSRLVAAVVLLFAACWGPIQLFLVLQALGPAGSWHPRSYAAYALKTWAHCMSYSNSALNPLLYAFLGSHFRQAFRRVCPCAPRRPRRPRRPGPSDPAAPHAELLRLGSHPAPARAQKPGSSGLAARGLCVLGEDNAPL
Sequence of D(2) dopamine receptor (Homo sapiens) (P14416 whole entry, looked up): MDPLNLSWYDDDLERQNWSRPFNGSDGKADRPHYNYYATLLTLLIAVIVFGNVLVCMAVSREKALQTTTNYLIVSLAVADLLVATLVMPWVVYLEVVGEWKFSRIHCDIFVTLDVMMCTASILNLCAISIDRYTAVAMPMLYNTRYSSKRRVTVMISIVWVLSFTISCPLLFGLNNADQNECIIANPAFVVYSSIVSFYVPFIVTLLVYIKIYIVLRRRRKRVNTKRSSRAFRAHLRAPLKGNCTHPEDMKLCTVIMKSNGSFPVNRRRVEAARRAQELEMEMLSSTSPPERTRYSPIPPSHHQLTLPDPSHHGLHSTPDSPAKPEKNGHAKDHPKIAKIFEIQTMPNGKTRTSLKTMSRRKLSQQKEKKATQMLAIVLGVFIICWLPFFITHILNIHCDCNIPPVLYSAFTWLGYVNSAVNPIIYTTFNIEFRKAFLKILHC
Sequence of 5-hydroxytryptamine receptor 2A (Homo sapiens) (P28223 whole entry, looked up): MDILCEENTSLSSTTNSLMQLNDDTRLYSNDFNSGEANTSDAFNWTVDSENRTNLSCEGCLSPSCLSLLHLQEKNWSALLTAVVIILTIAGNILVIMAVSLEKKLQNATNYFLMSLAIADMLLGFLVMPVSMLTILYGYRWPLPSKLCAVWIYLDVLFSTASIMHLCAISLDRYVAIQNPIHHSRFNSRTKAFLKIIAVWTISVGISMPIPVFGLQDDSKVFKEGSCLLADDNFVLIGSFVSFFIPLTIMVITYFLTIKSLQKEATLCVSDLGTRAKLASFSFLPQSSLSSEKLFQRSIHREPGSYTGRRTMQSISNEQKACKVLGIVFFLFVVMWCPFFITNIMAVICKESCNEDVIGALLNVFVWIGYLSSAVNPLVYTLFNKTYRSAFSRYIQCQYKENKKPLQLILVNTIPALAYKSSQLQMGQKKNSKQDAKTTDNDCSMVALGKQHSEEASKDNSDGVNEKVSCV

For the compound `CCC(=O)C(CC(C)N(C)C)(c1ccccc1)c1ccccc1` (stereo not given), the Potency result in assay [1], in assay [2], in assay [3], in [4], in [5] and in [6] was “inactive” throughout. For the same compound, the Potency result in assay [7], in [8], in assay [9], in assay [10], in assay [11] and in [13] was “inactive” throughout. In addition, the Potency result in assay [14], in assay [15] and in assay [16] was “inactive” in each case. For the same compound, the Potency entry in assay [12] was “inactive and 10.1 µM (active)”.

As for `COP(=O)(OC)OC`, the Potency entry in assay [1], in assay [4], in [5], in [17], in [6] and in assay [7] was “inactive” each time. In addition, the Potency result in assay [8], in assay [9], in [10], in assay [12], in assay [18] and in assay [14] was “inactive” throughout. In addition, the Potency entry in [19], in assay [15] and in assay [16] was “inactive” in each case. Further, the Potency in assay [2] is 61.6 µM (active) and inactive; in assay [11], 55.4 µM (active) and inactive; in assay [13], 49.4 µM (active) and inactive.

As to `CN(C)c1ccc(C(=O)c2ccc(N(C)C)cc2)cc1`, the Potency result in assay [1], in assay [3], in assay [4], in [5], in [17] and in [6] was “inactive” each time. Also, the Potency result in assay [10], in assay [11], in assay [12], in assay [13], in assay [18] and in assay [14] was “inactive” in each case. The Potency entry in [19], in assay [15] and in [16] was “inactive” in each case. The Potency in assay [2] is 67.9 µM (active) and 54.5 µM (active).

With `O=C(NCc1cccnc1)Nc1ccc([N+](=O)[O-])cc1`, the Potency result in assay [1], in assay [2], in assay [3], in [4], in assay [5] and in assay [6] was “inactive” in each case. For the same compound, the Potency result in [7], in [9], in assay [11], in assay [13], in assay [20] and in [18] was “inactive” each time. Also, the Potency entry in assay [14], in assay [15] and in [16] was “inactive” in each case. Also, the Potency in assay [10] is 3.75 µM (active).

For the compound `OCCN(CCO)CCO`, the Potency result in [1], in [2], in [3], in assay [4], in assay [6] and in assay [8] was “inactive” each time. The Potency entry in assay [10], in assay [11], in [12], in assay [13], in assay [20] and in [18] was “inactive” throughout. Besides, the Potency result in assay [14], in assay [19], in assay [15] and in assay [16] was “inactive” in each case.

As to `CC(C)N(C(=O)CCl)c1ccccc1`, the Potency was 54.5 µM (active) in assay [1]; 4.86 µM (active) and 10.9 µM (active) in assay [2]. Besides, the Potency entry in [3], in assay [4], in [6], in assay [7], in assay [8] and in assay [11] was “inactive” throughout. The Potency result in assay [12], in [13], in [14], in [19], in assay [15] and in [16] was “inactive” in each case.

For `COC(=O)c1ccccc1C(=O)OC`, the Potency entry in [1], in assay [2], in assay [3], in assay [4], in assay [5] and in assay [6] was “inactive” each time. Moreover, the Potency entry in assay [8], in [9], in assay [10], in [11], in [12] and in assay [13] was “inactive” each time. Moreover, the Potency entry in assay [20], in assay [18], in assay [14], in assay [15] and in assay [16] was “inactive” throughout.

For the compound `C=COCCCl`, the Potency result in assay [1], in assay [2], in assay [3], in assay [5], in [17] and in [6] was “inactive” in each case. The Potency result in assay [7], in [8], in [9], in assay [10], in [12] and in assay [13] was “inactive” in each case. Also, the Potency entry in [20], in [18], in assay [14], in assay [15] and in assay [16] was “inactive” in each case.
